Measured values taken from PubChem BioAssay.

Tests used:
PEG-3 [1] = molecular target: PEG-3 (UniProt Q6IN02); test: inhibition of PEG-3 promoter-driven reporter – cell-based, HeLa, luciferase, CREF/GAPDH counter-screen panel, dose response (AID 624167); conditions: CREF/GAPDH counter-screens; HeLa PEG-Prom luciferase reporter, overnight, run 1, dose range 1, at 100 µM (top of the series) unless noted
PEG-3 [2] = molecular target: PEG-3 (UniProt Q6IN02); test: as above; conditions: CREF/GAPDH counter-screens; HeLa PEG-Prom luciferase reporter, overnight, run 2, dose range 1, at 100 µM (top of the series) unless noted
Rat fibroblasts (CREF) [3] = test: as above; conditions: CREF/GAPDH counter-screens; run 1, dose range 1, at 100 µM (top of the series)
Rat fibroblasts (CREF) [4] = test: as above; conditions: CREF/GAPDH counter-screens; run 2, dose range 1, at 100 µM (top of the series)
[5] = molecular target: Tumor necrosis factor receptor superfamily member 10B (Homo sapiens) (UniProt O14763); test: viability loss of caspase-8 NB7 cells with TRAIL – with/without TRAIL, luminescence panel, confirmation (AID 651596); conditions: NB7 neuroblastoma + caspase-8, TRAIL sensitization, NB7 Caspase-8, with TRAIL, mean of runs, at 10 µM, stronger effect = higher value
Sequence of Tumor necrosis factor receptor superfamily member 10B (Homo sapiens) (O14763 whole entry, looked up): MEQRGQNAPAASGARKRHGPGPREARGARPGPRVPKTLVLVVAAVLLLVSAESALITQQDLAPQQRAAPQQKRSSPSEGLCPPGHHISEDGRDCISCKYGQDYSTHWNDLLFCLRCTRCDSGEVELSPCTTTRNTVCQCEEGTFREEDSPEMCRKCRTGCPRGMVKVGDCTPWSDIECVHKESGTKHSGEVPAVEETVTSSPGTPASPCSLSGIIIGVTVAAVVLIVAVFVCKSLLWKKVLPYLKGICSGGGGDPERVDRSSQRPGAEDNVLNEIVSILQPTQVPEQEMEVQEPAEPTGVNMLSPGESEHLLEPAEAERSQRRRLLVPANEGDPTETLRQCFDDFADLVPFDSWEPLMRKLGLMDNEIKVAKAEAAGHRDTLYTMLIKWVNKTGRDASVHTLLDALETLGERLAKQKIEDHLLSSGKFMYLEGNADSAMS

[6] = as above; conditions: NB7 neuroblastoma + caspase-8, without TRAIL, NB7 Caspase-8, without TRAIL, mean of runs, at 10 µM
[7] = molecular target: Tumor necrosis factor receptor superfamily member 10B (Homo sapiens) (UniProt O14763); test: compound enhancement of TRAIL-induced cell killing – NB7 cells plus caspase-8, luminescence, panel, dose response (AID 652002); conditions: NB7 neuroblastoma +caspase-8, TRAIL sensitization, luminescence viability, NB7+Caspase-8, with TRAIL, run 1; at 12.5 µM (top of the series)
[8] = molecular target: Tumor necrosis factor receptor superfamily member 10B (Homo sapiens) (UniProt O14763); test: as above; conditions: NB7 neuroblastoma +caspase-8, TRAIL sensitization, luminescence viability, NB7+Caspase-8, with TRAIL, run 2; at 12.5 µM (top of the series)
[9] = as above; conditions: NB7 neuroblastoma +caspase-8, no TRAIL, compound-alone cytotoxicity counter-screen, luminescence viability, NB7+Caspase-8, run 1; at 12.5 µM (top of the series) unless noted
[10] = as above; conditions: NB7 neuroblastoma +caspase-8, no TRAIL, compound-alone cytotoxicity counter-screen, luminescence viability, NB7+Caspase-8, run 2; at 12.5 µM (top of the series) unless noted
[11] = NFkB reporter suppression in cystic fibrosis bronchial cells – cell-based, uHTS hits, panel, cytotoxicity readout, dose response (AID 624344); conditions: CF bronchial epithelial cells, PAF-induced NFkB reporter inhibition, with PAF, run 1; at 79 µM (top of the series) unless noted
[12] = as above; conditions: CF bronchial epithelial cells, PAF-induced NFkB reporter inhibition, with PAF, run 2; at 79 µM (top of the series) unless noted

Sequence of PEG-3 (Q6IN02 whole entry, looked up): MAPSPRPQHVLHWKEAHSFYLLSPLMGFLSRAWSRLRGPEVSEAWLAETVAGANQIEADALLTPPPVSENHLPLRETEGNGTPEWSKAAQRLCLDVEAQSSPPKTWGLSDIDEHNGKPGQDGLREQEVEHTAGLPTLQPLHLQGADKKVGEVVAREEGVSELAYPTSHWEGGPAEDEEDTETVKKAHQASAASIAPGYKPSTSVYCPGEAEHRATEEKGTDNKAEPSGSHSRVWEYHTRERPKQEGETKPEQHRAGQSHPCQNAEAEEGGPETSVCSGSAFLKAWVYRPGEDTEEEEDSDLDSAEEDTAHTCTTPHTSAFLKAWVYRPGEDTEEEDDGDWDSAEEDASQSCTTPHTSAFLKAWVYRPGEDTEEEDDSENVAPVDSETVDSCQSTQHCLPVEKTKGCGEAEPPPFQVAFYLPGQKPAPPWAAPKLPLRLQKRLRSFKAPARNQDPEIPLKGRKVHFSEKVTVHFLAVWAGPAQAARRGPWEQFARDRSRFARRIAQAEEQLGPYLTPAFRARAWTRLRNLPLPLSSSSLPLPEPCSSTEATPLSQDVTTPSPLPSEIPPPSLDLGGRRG

`C(=N\Nc1nc2ccccc2[nH]1)/c1ccccn1` gave an inhibition (PEG-3 [1]) of 93.6%, an inhibition (PEG-3 [2]) of 101% and an inhibition (Rat fibroblasts (CREF) [3]) of 93.7%. For the same compound, the inhibition (Rat fibroblasts (CREF) [4]) was 96.8%, the activity [5] was 92% and the activity [6] was 95.6%.
`O=C1CCCCC1Sc1nnc(-c2ccc3c(c2)OCO3)o1` (stereo unspecified) showed an inhibition (PEG-3 [1]) of 98.4%, an inhibition (PEG-3 [2]) of 95% and an inhibition (Rat fibroblasts (CREF) [3]) of 95%. The inhibition (Rat fibroblasts (CREF) [4]) was 94.3%, the activity [5] was 48.4% and the activity [6] was 35.9%. For the same compound, the activity, % sensitization [7] was 19.6%, the activity, % sensitization [8] was 16.8% and the activity, % sensitization [9] was 29.8%. The activity, % sensitization [10] was 21.7%.
Compound `O=c1c2ccccc2oc2cc(C#CC3(O)CCCCC3)ccc12` has an inhibition (PEG-3 [1]) of 102%, an inhibition (PEG-3 [2]) of 102% and an activity [5] of 87.3%. For the same compound, the activity [6] was 85.3%.
Compound `CCCCCCCCCCCCCCC(O)C[N+](C)(CCO)CCO` (stereo unspecified) has an inhibition (PEG-3 [1]) of 94.8%, an inhibition (PEG-3 [2]) of 101% and an inhibition [11] of 95.6%. The inhibition [12] was 96.1%, the activity [5] was 94.9% and the activity [6] was 96.5%.
Work on `COc1cccc(CN(C)C(=O)C(CCSC)NS(=O)(=O)c2ccc3c(c2)OCCO3)c1OC` (stereo unspecified) yielded an inhibition (PEG-3 [1]) of 73.9%, an inhibition (PEG-3 [2]) of 99.1% and an inhibition [11] of 110%. It also gave an inhibition [12] of 106%.
With `Cc1ccc(-n2cc(-c3ccccc3)c3c(N4CCOCC4)ncnc32)cc1` the inhibition (PEG-3 [1]) was 101%, the inhibition (PEG-3 [2]) was 102% and the inhibition [11] was 107%. For the same compound, the inhibition [12] was 101%.
For `O=C1C(=Cc2ccccc2[N+](=O)[O-])Cc2ccccc21`, the inhibition [11] was 68.5% and the inhibition [12] was 106%.
Compound `CC1Sc2ccc(Cl)cc2-c2nc(N)ncc21` (stereo unspecified) has an inhibition [11] of 102% and an inhibition [12] of 108%.
Compound `COc1ccc(CN(CCC(c2ccc(F)cc2)C2CCOC(C)(C)C2)C(=O)c2ccco2)cc1` (stereo unspecified) has an inhibition [11] of 105% and an inhibition [12] of 111%.
`COC(=O)c1ccc2c(c1)C(C)(C)C(/C=C/c1ccccc1O)=[N+]2C` gave an inhibition [11] of 81.4% and an inhibition [12] of 80.5%.
`O=C(COC(=O)c1c2c(nc3ccccc13)CCN(Cc1ccccc1)C2)Nc1c(F)cccc1F` gave an inhibition [11] of 79.5% and an inhibition [12] of 74%.
Work on `CN(C)CCCN(C(=O)CCS(=O)(=O)c1ccccc1)c1nc2cc3c(cc2s1)OCO3` yielded an inhibition [11] of 88.7% and an inhibition [12] of 73%.
`O=C1NC(=S)N/C1=C\c1cccnc1` gave an inhibition [11] of 99.3% and an inhibition [12] of 99.2%.
`Cc1ccc(C(=O)c2cc([N+](=O)[O-])ccc2N2CCCCC2)c(C)c1` showed an inhibition [11] of 79.4% and an inhibition [12] of 54.3%.
`COc1ccc(-n2nc(C(=O)NCC(=O)Nc3cc(OC)c(OC)c(OC)c3)c3ccccc3c2=O)cc1OC` showed an inhibition [11] of 102% and an inhibition [12] of 101%.
`O=C(Nc1ccc(Cl)cc1)c1nc[nH]c1C(=O)NCCCCNC(=O)c1[nH]cnc1C(=O)Nc1ccc(Cl)cc1` showed an inhibition [11] of 98.8% and an inhibition [12] of 105%.
In the case of `CC(NC(=O)OCc1ccccc1)C(=O)Oc1cc2oc(=O)cc(-c3ccccc3)c2cc1Cl` (stereo unspecified), the inhibition [11] is reported as 103% and the inhibition [12] is reported as 103%.
Compound `O=C(Nc1cccc(Cl)c1)Nc1cc(S(=O)(=O)N2CCCCC2)ccc1Cl` has an inhibition [11] of 117% and an inhibition [12] of 97.2%.
For `C[C@@H]1CC=C[C@H]2[C@H]1C(=O)N(Cc1ccccc1)[C@H]2c1ccc2ccccc2c1Br`, the inhibition [11] was 110% and the inhibition [12] was 93.6%.
For `Cc1ccnc(NC(=O)CSc2cc(=O)n(C)c3ccccc23)c1`, the inhibition [11] was 103% and the inhibition [12] was 110%.
`O=c1[nH]nc(Sc2ncnc3sccc23)n1CCc1ccccc1` showed an inhibition [11] of 100% and an inhibition [12] of 105%.
Compound `O=C(Nc1ccc(N2CCN(C(=O)c3ccccc3F)CC2)cc1)c1cncc(Br)c1` has an inhibition [11] of 112% and an inhibition [12] of 99.6%.
`CC(C)=CCc1c(O)cc(O)c2c1OC(c1ccc(O)cc1)CC2=O` (stereo unspecified) showed an inhibition [11] of 93.2% and an inhibition [12] of 108%.
`COc1ccc(-c2ccccc2[C@H]2[C@@H]3C=CC[C@@H](C)[C@@H]3C(=O)N2Cc2ccccc2)cc1` showed an inhibition [11] of 102% and an inhibition [12] of 108%.
In the case of `COc1ccc(-c2cn[nH]c2-c2ccc(OCc3ccccc3)cc2O)cc1`, the inhibition [11] is reported as 99.8% and the inhibition [12] is reported as 114%.
With `O=C(Nc1ccc2c(c1)OCCO2)c1cc(-c2ccccn2)nc2ccc(Br)cc12` the inhibition [11] was 6.4% and the inhibition [12] was 68.9%.
With `COc1ccc(S(=O)(=O)c2c(O)c3ccc(C(=O)Nc4ccccc4Cl)cc3[nH]c2=O)cc1` the inhibition [11] was 96.9% and the inhibition [12] was 106%.
`CCOCC(=O)NC1CCc2cc(OC(=O)COCC)c(OC)c(OC)c2-c2ccc(SC)c(=O)cc21` (stereo unspecified) showed an inhibition [11] of 45.7% and an inhibition [12] of 85.3%.
For `O=[N+]([O-])c1ccc(NC(=S)NCCc2ccc(F)cc2)cc1`, the inhibition [11] was 115% and the inhibition [12] was 105%.
In the case of `Cc1ccc(NC(=O)CSc2ncnc3ccccc23)cc1S(=O)(=O)N1CCOCC1`, the inhibition [11] is reported as 110% and the inhibition [12] is reported as 98.4%.
For `COc1cc(/C=N/NC(=O)Nc2cccc3nsnc23)cc(OC)c1OC`, the inhibition [11] was 89.7% and the inhibition [12] was 82.7%.
`C/C(=N\Nc1cc(N2CCOCC2)ncn1)c1cccc([N+](=O)[O-])c1` gave an inhibition [11] of 115% and an inhibition [12] of 95.3%.
With `CN(Cc1ccco1)c1ncnc2ccc(-c3ccoc3)cc12` the inhibition [11] was 114% and the inhibition [12] was 101%.
`N#Cc1c(-c2ccc(Cl)cc2)n(O)c2ccccc12` gave an inhibition [11] of 111% and an inhibition [12] of 103%.
With `CCC1=Nc2cc(C(=O)NCc3ccco3)ccc2Sc2ccc(C)cc21` the inhibition [11] was 99.5% and the inhibition [12] was 92.2%.
For `COc1ccc(-c2cnc3c(NC=O)cc(-c4ccccc4OC)cn23)cc1OC`, the inhibition [11] was 93.5% and the inhibition [12] was 102%.
Work on `CC(=O)Oc1ccccc1C(=O)Oc1ccc(/C=N/n2cnnc2)cc1` yielded an inhibition [11] of 106% and an inhibition [12] of 105%.
